Assay results as given in PubChem BioAssay AID880 (National Center for Advancing Translational Sciences (NCATS), 2007).
Where “and” joins values, the source holds several entries; their conditions need not be identical. Identical values can stand only once. Out of some 230,000 compounds screened, about 1,000 (0.43%) were called active. The list comes from a sample in which actives are over-represented; it also holds similar structures and randomly drawn compounds. Values without a mark were called inactive. The call rests on the fitted dose curve; in most records, active means well fitted inhibition curve with a large enough effect (not every such curve was filed as active); inactive means no such curve, though single readings can be large or run the other way.

These compounds were tested against Guanine nucleotide-binding protein G(i) subunit alpha-1 (Homo sapiens) (UniProt P63096) (assay: qHTS Assay for Inhibitors of RGS12 GoLoco Motif Activity (Red Fluorophore)). Conditions: Gai1:RGS12 GoLoco peptide FP, rhodamine, 10 min; series mostly up to 61.6 µM; activity, negative = inhibition: at the top concentration.
Chain of Guanine nucleotide-binding protein G(i) subunit alpha-1 (Homo sapiens) (P63096 whole entry, looked up): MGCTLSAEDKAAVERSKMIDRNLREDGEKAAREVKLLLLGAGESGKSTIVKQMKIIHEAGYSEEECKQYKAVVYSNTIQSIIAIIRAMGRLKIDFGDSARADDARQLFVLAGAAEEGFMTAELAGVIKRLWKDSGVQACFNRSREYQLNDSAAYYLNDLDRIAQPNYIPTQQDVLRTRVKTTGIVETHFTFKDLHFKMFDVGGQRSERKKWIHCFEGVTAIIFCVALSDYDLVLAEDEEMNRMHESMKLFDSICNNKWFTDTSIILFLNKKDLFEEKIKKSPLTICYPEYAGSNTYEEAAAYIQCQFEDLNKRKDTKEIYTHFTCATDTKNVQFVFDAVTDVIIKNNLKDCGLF
Source text: Assay Submitter: Siderovski, David P, University of North Carolina at Chapel Hill
Screening Center PI: Austin, C.P.
Screening Center: NIH Chemical Genomics Center [NCGC]
G-protein-coupled receptors (GPCRs) are major targets for drug discovery. The regulator of G-protein signaling (RGS)-protein family has important roles in GPCR signal transduction. RGS proteins contain a conserved RGS-box, which is often accompanied by other signaling regulatory elements. RGS proteins accelerate the deactivation of G proteins to reduce GPCR signaling; however, some also have an effector function and transmit signals. Combining GPCR agonists with RGS inhibitors should potentiate responses, and could markedly increase the agonist's regional specificity. The diversity of RGS proteins with highly localized and dynamically regulated distributions in brain makes them attractive targets for pharmacotherapy of central nervous system disorders. […] A complex of Gai1 and fluorescently labeled G-alpha-binding peptide (the "GoLoco motif") derived from RGS12 is incubated with library members. Inhibitors of the binding are detected by a decrease in the fluorescence polarization (FP) of the fluorophore. Protein was supplied by Prof. David Siderovski, University of North Carolina at Chapel Hill.
Assay Buffer: 10 mM Tris-HCl, 150 mM NaCl, 0.1 mM GDP (prepared fresh), and 0.05% NP40 at pH 7.5.
15 nM Rhodamine labeled peptide/25 nM protein in columns 1, 2, 5 - 48. Titration of unlabeled peptide control ([H][…][NH2], custom synthesized and HPLC-purified by Tufts University Core Facility) from 20 mM, then 1:2 dilution, 16-point in duplicate, pin-transferred to column 2, rows 1 to 32. Column 1 is neutral.
Rhodamine-labeled peptide (Rhodamine-[…]-NH2) was custom-synthesized and HPLC-purified by Invitrogen (Carlsbad, CA).
Four uL of reagents were dispensed to 1536-well Greiner black solid-bottom plates. Compounds and controls (23 nL) were transferred via Kalypsys PinTool. The plates were incubated for 10 min at room temperature, and then read on ViewLux (Perkin-Elmer) High-throughput CCD imager using BODIPY for the rhodamine-labeled decapeptide probe. During dispense, reagent bottles were kept submerged into 4 deg C water bath and all liquid lines were covered with aluminum foil to minimize probe and protein degradation. All screening operations were performed on a Kalypsys robotic system (Kalypsys, Inc., San Diego, CA) containing one RX-130 and two RX-90 anthropomorphic robotic arms.
Further: nearly all actives have a fitted effect of over 30% in size.
On the % scale 0 is the no-effect control and ±100 the full control effect; potency means the concentration at half of the fitted maximal effect.

| Compound | activity, negative = inhibition | Potency |
| --- | --- | --- |
| CCN1C(=O)c2cccc3c(N)ccc1c23 | 7.95% |  |
| Cc1ccc(CN2CCN(/N=C/c3cccnc3)CC2)c(C)c1 | 28.4% |  |
| CCOC(=O)C1(CC2CCCCO2)CCN(Cc2nc(-c3cccs3)oc2C)CC1 (stereo unspecified) | 7.2% |  |
| C=CC(=O)OCCOCCOCCOCCOC(=O)C=C |  | inactive |
| Cc1ccnc(SCC(N)=O)n1 | 8.28% |  |
| CN(C)c1nc(=Nc2cccc(Cl)c2)ss1 | -0.735% |  |
| O=C(O)/C=C/c1ccc(OCCCF)cc1 | 4.77% |  |
| CN(C)C(=O)c1nc2ccc(Cl)cn2c1CNCc1cccc(OC(F)(F)F)c1 | 9.02% |  |
| O=P(O)(O)C(O)c1ccc2ccccc2c1 (stereo unspecified) | -0.516% |  |
| COc1ccc2c(-c3ccccc3)cc(SCC(=O)N(C)C3CCS(=O)(=O)C3)nc2c1 (stereo unspecified) | -0.0537% |  |
| O=C(c1ccc(F)cc1)N1CCCC(c2nc(-c3cccs3)no2)C1 (stereo unspecified) | -1.92% |  |
| CN(C)CCCCCN(C)Cc1cc2ccccc2o1 | 1.21% |  |
| CC(Oc1ccc(-c2ccccc2)c(F)c1)c1ccn(S(=O)(=O)c2cccc3ccccc23)n1 (stereo unspecified) | -2.65% |  |
| CC(=O)[C@H](C(c1ccccc1)N1CCOCC1)N1CCOCC1 (stereo partly specified) | -7.72% [at 14.2 µM] |  |
| S=C(Nc1cccc(Br)c1)N1CCn2cccc2C1c1cccnc1 (stereo unspecified) | 5.93% |  |
| C[N+]1(CC(O)COc2ccccc2)CCN(C(=O)c2ccc([N+](=O)[O-])cc2)CC1 (stereo unspecified) |  | 12.6 µM (active) |
| c1ccc2sc(SCCSc3nc4ccccc4s3)nc2c1 | 2.61% [at 14.2 µM] |  |
| O=C(c1ccncc1)N1CCN(c2ccc3ccccc3n2)CC1 | -3.32% |  |
| O=C(c1ccccc1)c1ccc(OCC(O)CN2CCCC2)cc1 (stereo unspecified) | 0.574% |  |
| C=CC(=O)c1ccc2ccccc2c1 |  | inactive |
| Cn1nc(C(F)(F)F)cc1C(=O)O | -5.27% |  |

| Compound | activity, negative = inhibition | Potency |
| --- | --- | --- |
| Cc1nc2c(c(=O)n1Cc1ccco1)c1nc3ccccc3nc1n2Cc1ccccc1 | 25.4% |  |
| CC/C=C\C/C=C\C/C=C\C/C=C\C/C=C\C/C=C\CCC(=O)NCCc1ccc(O)c(O)c1 | 3.48% |  |
| C[C@]12CC[C@@H]3c4ccc(O)cc4C[C@@H](CCCCCCCCCS(=O)CCCC(F)(F)C(F)(F)F)C3[C@@H]1CC[C@@H]2O (stereo partly specified) | -1.93% |  |
| Cc1cccc(N2C(=O)SC(SC(=Nc3ccccc3)Nc3ccccc3)C2=O)c1 (stereo unspecified) | -0.129% |  |
| CCOC(=O)N1CCN(Cc2nc3ccc([N+](=O)[O-])cc3c(=O)n2-c2cccc(OC)c2)CC1 | -0.269% |  |
| Nc1nc2c(ncn2[C@@H]2O[C@H](COP(=O)(O)OP(=O)(O)OP(=O)(O)O)[C@@H](O)C2O)c(=O)[nH]1 (stereo partly specified) | 2.15% |  |
| Cn1c(=O)n(Cc2ccco2)c(=N)c2c3c(sc21)CCCC3 | 4.71% |  |
| Cc1cc2nc3c(=O)n(Cc4ccccc4)c(=O)[nH]c3nc2cc1N |  | 12.6 µM (active) |
| OCC(CO)NC1C[C@](O)(CO)[C@@H](O)[C@H](O)[C@H]1O (stereo partly specified) | 4.17% |  |
| Cc1ccc(-c2csc(NC(=O)Cn3[nH]c(=O)c4ccccc4c3=O)n2)cc1 | 23.6% |  |
| CCOC(=O)Nc1ccccc1N1C(=O)c2ccccc2C1=O | 1.1% |  |
| COC(=O)CCCCCN1C(=O)NC(c2ccc(-c3ccccc3)cc2)C(C(=O)OCc2ccccc2)=C1C (stereo unspecified) |  | inactive |
| COc1ccc(CC(N)C(=O)NC2C(O)[C@H](n3cnc4c(N(C)C)ncnc43)O[C@@H]2CO)cc1 (stereo partly specified) | 3.32% |  |
| CCOC(=O)C1=C(C(=O)OCC)C(C(=O)OCC)N(S(=O)(=O)C(F)(F)F)c2ccccc21 (stereo unspecified) | 7.48% |  |
| CC/C=C\C/C=C\C/C=C\C/C=C\C/C=C\C/C=C\CCC(=O)NC(C)C(=O)O (stereo unspecified) | 5.36% |  |
| CC(O)COc1ccccc1 (stereo unspecified) | 3.23% |  |
| CCOC(=O)C1=NO[C@@]2(C=C(Br)C(=O)[C@H]3O[C@H]32)C1 | -2.47% |  |
| COCCNC(=O)/C(C#N)=C/c1nc(N(C)C)n(-c2ccc(F)cc2)c1Cl | -2.69% |  |
| O=[N+]([O-])c1cc(S(=O)(=O)CCCN2CCOCC2)ccc1F | 9.83% |  |
| CC[N+](C)(CC)CCC[n+]1c(-c2ccccc2)c2cc(N)ccc2c2ccc(N)cc21 |  | 4.47 µM (active) and 12.6 µM (active) |
| C[N+]1(CCNC(=O)/C=N/O)CCCCC1 |  | 12.6 µM (active) |

| Compound | activity, negative = inhibition | Potency |
| --- | --- | --- |
| CCN1/C(=C/C(=S)Nc2ccccc2)Sc2ccccc21 | 31.8% |  |
| CC1(C)C=CC(=O)[C@]2(C)C1CC(=O)[C@]1(C)C2CC[C@@]2(C)C(c3ccoc3)OC(=O)C3OC321 (stereo partly specified) | -47.9% |  |
| N#Cc1ccccc1CN1C(=O)S/C(=C/c2cccn2-c2cccc(C(=O)O)c2)C1=O | 66.7% |  |
| CCN1/C(=C\c2ccc3ccccc3[n+]2CC)Sc2cc(C)ccc21 | 70.9% |  |
| NC(=O)c1sc(-c2ccsc2)cc1N | -2.74% |  |
| COCCOC(=O)c1sc(=S)n(CCOC)c1N |  | 12.6 µM (active) |
| NC(=O)c1nsc(C(=O)N(CC(=O)NCc2ccc(F)cc2)Cc2ccco2)c1N | -6.49% |  |
| COc1ccc(-c2nc(CS(=O)CC(=O)NCc3cccnc3)c(C)o2)cc1OC (stereo unspecified) | 7.34% |  |
| COc1ccc(-c2nc(CS(=O)CC(=O)N3CCc4ccccc4C3)c(C)o2)cc1 (stereo unspecified) | 8.47% |  |
| CCN1/C(=C/c2ccc3ccc(C)cc3[n+]2CC)Sc2ccccc21 |  | 0.708 µM (active) |
| CC(C)=CCN1CCC2(CCc3ccccc32)CC1 | 7.2% |  |
| C/C(=N\NC(=S)NC1CCCCC1)c1ccc(C)o1 | -0.165% |  |
| O=C(CSc1ncnc2c1cnn2CCc1ccccc1)Nc1ccc(F)cc1 | -3.51% |  |
| CCc1nnc(NC(=O)c2c(O)c3c([nH]c2=O)CCCC3)s1 | -2.64% |  |
| COc1ccc(C)cc1-n1nnnc1SCc1nc2ccccc2c(=O)[nH]1 | 25% |  |
| Cc1ccccc1C1=N/C(=C/c2cccnc2)C(=O)O1 | 3.85% |  |
| Cc1ccc(CCCOC(=O)C[N+]2(C)CCCC2)cc1 |  | 7.08 µM (active) |
| COC1(C2=NCCN2)COc2ccccc2O1 (stereo unspecified) | 7.05% |  |
| COc1cc(C(=O)NCc2ccc3c(c2)cc(C)n3C)cc(OC)c1OC | -5.23% |  |
